According to the supplement of paper PMC13380429:

Test system: Vero E6 infected with SARS-CoV-2
Assay: inhibition of SARS-CoV-2 cytopathic effect; higher = more antiviral protection, active = above 15
Conditions: 48 h

Measured: inhibition of SARS-CoV-2 cytopathic effect

O=C(c1cc(S(=O)(=O)Nc2ccccc2F)c(F)cc1Cl)N1CCN2CCC[C@@H]2C1
inactive: 1 nM 1.66% | 8.33 nM 2.06% | 100 nM 1.64% | 833.33 nM 8.06% | 10000 nM -1.59%

CCCN(CC1CC1)c1nc(C)nc(Nc2c(Cl)cc(Cl)cc2Cl)c1Cl
inactive: 1 nM 4.5% | 8.33 nM 2.92% | 100 nM 1.63% | 833.33 nM 0.09% | 10000 nM 1.2%

OC[C@H]1O[C@H](O[C@H]2[C@H](O)[C@@H](O)[C@H](O)O[C@@H]2CO)[C@H](O)[C@@H](O)[C@@H]1O [D-(+)-maltose]
inactive: 1 nM -1.05% | 8.33 nM -1.49% | 100 nM -0.09% | 833.33 nM -1.17% | 10000 nM -3.27%

CCNC(=O)/C=C/c1cccc(Br)c1 [cinromide]
inactive: 1 nM 0.47% | 8.33 nM 1.25% | 100 nM 0.09% | 833.33 nM 2.1% | 10000 nM 1.33%

CCN(CC)S(=O)(=O)c1ccc(C(=O)O)cc1 [etebenecid]
inactive: 1 nM -3.2% | 8.33 nM 1.54% | 100 nM 0.48% | 833.33 nM 1.89% | 10000 nM 2.73%

COC(=O)/C=C/C(=O)N[C@@H]1CC[C@@]2(O)[C@H]3Cc4ccc(O)c5c4[C@@]2(CCN3CC2CC2)[C@H]1O5 [beta-funaltrexamine]
inactive: 1 nM -1.34% | 8.33 nM 1.21% | 100 nM -0.8% | 833.33 nM 1.68% | 10000 nM 6.01%

C[C@@H](CN1CCC(Cc2ccccc2)CC1)[C@@H](O)c1ccc(O)cc1
inactive: 1 nM -1.15% | 8.33 nM -0.92% | 100 nM -0.78% | 833.33 nM -2.61% | 10000 nM -5.49%

COc1c(OCCCN2CCOCC2)ccc2c1N=C(NC(=O)c1cnc(N)nc1)N1CCN=C21 [copanlisib]
inactive: 1 nM -2.48% | 8.33 nM -1.99% | 100 nM -3.58% | 833.33 nM -5.18% | 10000 nM -12.2%

CNC(=O)[C@@H](NC(=O)[C@H](CC(C)C)[C@H](O)C(=O)NO)C(C)(C)C [marimastat]
inactive: 1 nM -4.07% | 8.33 nM 2.33% | 100 nM -5.18% | 833.33 nM -6.93% | 10000 nM -13.7%
